The list is not random: actives were taken first. Their share in the collection is about 11%.
G9a block: inhibitors of human histone lysine methyltransferase G9a; G9a H3K9 monomethylation, AlphaScreen, 2 h; Potency, µM (highest dose often 102 µM), without a hit: at the top dose activity, negative = inhibition, actives largely listed as inhibitors; 8.8% of 350,000 active; also: % is scaled to controls: 0 for no effect and ±100 for the full control effect; nearly all actives have a fitted effect of over 75% in size
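AlphaScreen detection with an anti-monomethyl H3K9 antibody quantified product after a 2 h room-temperature reaction containing 500 nM biotinylated H3K9 peptide, 20 µM SAM and 20 nM enzyme, which had been preincubated 15 min with compound.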
JMJD2A Tudor inh: JMJD2A Tudor domain (human) inhibition; O75164; AlphaScreen JMJD2A-Tudor / H3K4me3 peptide binding; Potency, µM (top dose mostly 114 µM), without a hit: at the highest dose activity change, negative = inhibition, hits mostly inhibitors; 4.4% of 390,000 active; AID 504339; also: % is scaled to controls: 0 for no effect and ±100 for the full control effect; nearly all actives have a fitted effect of over 50% in size
HP1b chromo inh: inhibitors of HP1-beta chromodomain binding to methylated histone tails; AID 540317; AlphaScreen HP1-beta / biotin-H3K9me3 peptide binding; 0.56% of 390,000 active; Potency, µM (top dose mostly 114 µM), for the others: at the highest dose activity change, negative = inhibition, hits mostly inhibitors; also: nearly all actives have a fitted effect of over 70% in size
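HP1-beta protein (50 nM final) preincubated 30 min at room temperature with biotinylated H3(1-18)K9me3 peptide (50 nM) in PBS pH 7.4, 0.01% Tween-20, then compound added for 30 min. AlphaScreen streptavidin donor/nickel chelate acceptor beads (10 ug/mL final), 30 min dark, luminescence read.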
BAZ2B inh: BAZ2B (human) inhibition; Q9UIF8; AlphaScreen BAZ2B-H3K14Ac peptide displacement; Potency, µM (highest dose often 114 µM), for the others: at the highest dose activity change, negative = inhibition, usual class: inhibitors; 4.4% of 360,000 active; AID 504333; also: % is scaled to controls: 0 for no effect and ±100 for the full control effect; nearly all actives have a fitted effect of over 60% in size
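Protein-peptide AlphaScreen: BAZ2B 50 nM, b-H3K14Ac 50 nM, 1x PBS pH 7.4 + 0.01% Tween-20. Preincubation 30 min RT; cpd 30 min RT (top 110 uM); beads 20 min RT, light-protected.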
L3MBTL1 block: L3MBTL1 (human) inhibition; 0.66% of 230,000 active; AlphaScreen L3MBTL1–H3K9me1 peptide binding; Potency, µM (doses to about 57.1 µM), inactives show at the top dose activity, negative = inhibition, usual class: inhibitors; also: % is scaled to controls: 0 for no effect and ±100 for the full control effect; nearly all actives have a fitted effect of over 60% in size
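Displacement of a biotinylated histone H3(1-15) peptide monomethylated at Lys9 (75 nM) from L3MBTL1 (50 nM) was measured by AlphaScreen after a 30 min room-temperature compound incubation; cefsulodin titration served as intraplate control.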
Active calls of the source: *; ? = inconclusive; · = not tested or not shown; ! = not active in a repeat; [ ] = dose if it differs, or a comment. Calls follow the shape of the dose curve; as a rule, active = well fitted inhibition curve with a large enough effect; inconclusive = small, poorly fitted or top-dose-only effect; inactive = no such curve, though single readings can be large or run the other way. Potency is read from the fitted curve at half-maximal effect.

SMILES | G9a block | JMJD2A Tudor inh | HP1b chromo inh | BAZ2B inh | L3MBTL1 block
O=C(O)C1CCCC2CN3CCc4c([nH]c5ccccc45)C3C(O)C21 (stereo unspecified) | ? | -29% | 4% | -26% | -3%
Cc1ccc(NC(=O)CCc2c(C)nc3ncnn3c2C)cc1Cl | -6%[59 µM] | -4% | 30% | -2% | ·
O=C(NCc1ccccc1)C(=O)Nc1nccs1 | 13µM* | ? | 32% | -15% | 27%
COc1ccc(S(=O)(=O)N2CCOCC2)cc1NC(=O)CSc1nnc(N)s1 | 45µM* | -3% | 39% | 7% | 4%
O=C1CSC(=Nc2ccc(Cl)cc2)N1Cc1ccco1 | 8%[59 µM] | -5% | 42% | 1% | 6%
Cc1cccc(/N=C/c2c(O)cc(C)oc2=O)n1 | 13µM* | ? | 6% | -14% | ?
Cc1ccccc1C(=O)Nc1c(C)nc(Nc2ccccc2)nc1Nc1ccccc1 | 5%[59 µM] | -5% | 33% | -1% | ·
CC1CCCC(C)N1c1nnc(N)s1 (stereo unspecified) | 18µM* | -10% | 42% | -16% | -2%
CCCCOc1ccc(CC(=O)NO)cc1 | 28µM*! | -6% | 44% | -24% | -1%
COc1cc(C(=O)Oc2cccc(C(=S)N3CCOCC3)c2)cc(OC)c1OC | 22µM* | -28% | -14% | ? | ·
COc1ccc(/C=C/c2ccccc2)cc1C1C2C=CCCC2(C)C(=O)N1Cc1ccccc1 (stereo unspecified) | · | -26% | 16% | · | ·
Cc1cc2c(cc(C(=O)OC(C(=O)NCC3CCCO3)C(C)C)n2C)o1 (stereo unspecified) | -9% | -30% | -9% | -12% | -1%
C=CCc1ccc(OCC(O)CN2CCN(c3ccccc3)CC2)c(OC)c1 (stereo unspecified) | 45µM* | ? | 30% | ? | ·
Cc1c(C(=O)Nc2nc(-c3ccccn3)cs2)oc2ccccc12 | ? | ? | ? | 35µM* | ?
CCO/C=C1/C(=O)N(c2ccccc2OC)C(=O)c2ccccc21 | 28µM* | ? | 18% | -16% | -1%
CCc1cccc(C)c1NC(=O)c1cc(S(=O)(=O)N2CCN(c3ccccc3)CC2)ccc1F | 10%[59 µM] | -7% | 26% | 5% | ·
S=c1[nH]nc(C2CCCCC2)n1/N=C/c1ccc(Br)cc1 | 10µM* | -2% | 19% | -3% | ·
CC(=O)c1ccc(NC(=O)CSc2ccc3nnc(-c4ccccn4)n3n2)cc1 | 89% | 32µM* | 46% | 1% | ·
COc1ccc(C(=O)Nc2cc(-c3cccc(C)c3)nn2-c2ccccc2)cc1 | 2%[59 µM] | -8% | 12%[57 µM] | 5% | ·
O=C(CSc1nc2[nH]ncc2c(=O)[nH]1)Nc1ccccc1 | 4% | -5% | 5% | 4% | ·
Nn1c(Cc2cccc3ccccc23)nnc1SCn1nnc2ccccc2c1=O | 4.5µM* | -14% | 32% | -5% | ·
Cc1ccc2[nH]cc(C(=O)CN3CCN(c4ccccn4)CC3)c2c1 | 50µM* | -6% | 18% | -2% | 5%
CC(C)(C)NC(=S)NCCc1ccccc1 | 45µM* | 2%[57.1 µM] | 56% | 10% | 4%
O=C(Nc1ccc2nc(SCC(=O)N3CCc4ccccc43)sc2c1)c1ccccc1 | -45%[59 µM] | -17% | 17% | -14% | ·
CN(C)c1ccc(NC(=O)COC(=O)CNC(=O)c2cccs2)cc1 | -10%[12.7 µM] | ? | -1% | ? | -17%
SMILES | G9a block | JMJD2A Tudor inh | HP1b chromo inh | BAZ2B inh | L3MBTL1 block
CCOC(=O)C1CCN(Cc2c(O)c3ccccc3oc2=O)CC1 | -6% | -6% | 29% | 21% | -13%
O=C(C[n+]1ccc(C(=O)N/N=C/c2ccc(O)cc2)cc1)c1ccccc1 | 14µM* | -22% | 34% | ? | ·
COC(=O)c1[nH]c(C)c(/C(O)=C2\C(=O)C(=O)N(CCN(C)C)C2c2ccc(C)o2)c1C (stereo unspecified) | 40µM* | 35µM* | 8% | -33% | 5%
CC(=O)Nc1ccc(NC(=O)COc2ccc(-c3ccc(C#N)cc3)cc2)cc1 | 1%[0.501 µM] | 2% | 42% | 6% | 5%
OCC1CCCN(Cc2ccc(-c3ccccc3)cc2)C1 (stereo unspecified) | · | 2.2µM* | ? | ? | 6%
O=C(CNCCc1ccc(F)cc1)Nc1cc(F)ccc1F | ? | 28µM* | -6% | 20µM* | ·
CC(O)CN(C)C (stereo unspecified) | -28%[12.7 µM] | · | · | · | ·
COc1ccc(C(=O)NC(=S)Nc2nnn(C)n2)cc1 | 3.5µM* | 32µM* | -37% | 50µM* | 4%
CCc1cccc(NC(=O)c2cc3c(=O)n(Cc4ccc(OC)cc4)ccc3nc2C)c1 | -21%[59 µM] | -14% | 27% | -8% | ·
O=C(OCC#CCSc1nnc(-c2ccc(Cl)cc2)o1)c1ccc(F)cc1 | · | 18% | · | · | ·
O=C(CN1CCCC1)N1CCCc2ccccc21 | · | 3.5µM* | ? | 50µM* | -7%
CC(C(=O)Nc1ccc2c(c1)OCO2)N1CCC(N2CCCCC2)CC1 (stereo unspecified) | ? | 25µM* | -26% | 50µM* | -9%
Oc1ccccc1Nc1nc(NCc2ccco2)c2ccccc2n1 | 50µM* | ? | -19% | 45µM* | -17%
O=C(NC1CCCC1)c1ccccc1OCc1ccccc1 | 47% | 30% | 42% | -2% | 13%
O=C(COc1ccc(Cl)cc1)OCC(=O)N1CCOCC1 | · | -7% | 36% | · | 3%
CCN(CC)CCn1c2c(c(SCC(=O)Nc3cc(C)cc(C)c3)nc1=O)CCC2 | -47% | -13% | 3% | 10% | 1%
O=C(NCc1cccs1)c1ccc(CSc2nc3ccncc3n2Cc2cccc(F)c2)cc1 | ? | -21% | 34% | -4% | ·
O=C(CC1Nc2ccccc2NC1=O)NCCc1ccccc1 (stereo unspecified) | 11µM* | -18%[57.1 µM] | 53% | 5% | -10%
CC(=O)/C(C#N)=C1\NC(=O)C(Cc2ccccc2C)S1 (stereo unspecified) | 20µM* | ? | 20% | -23% | ·
Fc1ccccc1/C=N/n1cc(-c2ccccc2)[nH]c1=S | ? | 13µM* | 12% | -24% | ·
CSC1CCCCC1(O)CSc1nc2c(cc1C#N)CCCC2 (stereo unspecified) | 2.5µM* | 20µM* | ? | 3% | -9%
Cc1ccc2onc(CNC(=O)N3CCN(c4cccc(C)c4C)CC3)c2c1 | -32%[59 µM] | -21% | 19% | -15% | ·
COc1ccc(NC(=O)CN(C)C(=O)c2cc(-c3ccc(Cl)cc3)nc3ccccc23)cc1 | ? | -28% | 18% | -22% | -6%
